Results published in the supplement of paper PMC10646978.
± gives the standard deviation.

Legend:
Conditions in all cases: modulator concentration 10 µM
[1] = tested on: RAW-Dual (murine macrophage reporter line); assay: NF-kB reporter (SEAP) activity fold change vs agonist alone; higher = enhanced NF-kB activity
Summary of the method: (§1)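 RAW-Dual murine macrophage reporter cells were plated at 50 000 per well in 384-well plates, pin-transferred compound to 10 μM final, and pre-incubated for 1 hour at 37 °C before a PRR agonist was added and the cells incubated overnight. NF-κB activity was read from supernatant SEAP with QUANTI-Blue at 620 nm absorbance, and IRF activity from Lucia luciferase with QUANTI-Luc by luminescence. Each signal was expressed as fold change by dividing by the mean agonist-only control on the same plate. Two replicate plates were averaged, with errors obtained by propagation.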

[2] = tested on: RAW-Dual (murine macrophage reporter line); assay: IRF reporter (Lucia luciferase) activity fold change vs agonist alone; higher = enhanced IRF activity
Summary of the method: as §1

[3] = tested on: RAW-Dual (murine macrophage reporter line); assay: viability score (confluency relative to resting cells, overnight) (fraction); higher = more viable, active = viable (0.7 or more)
Summary of the method: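 Two confluency masks, generated with IncuCyte software over all imaged wells, were applied to IncuCyte images of RAW-Dual macrophages. The cells, in 384-well plates, had been exposed overnight to 10 μM final compound. The viability score is confluency as a fraction of resting cells, and a compound met the cutoff only with both masks above 70% of resting cells.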

[4] = agonist: CpG ODN 1826 0.5 ug/mL

Compound | NF-kB reporter [1, 4] | NF-kB reporter ([1]; agonist: LPS 0.1 ug/mL) | NF-kB reporter ([1]; agonist: MPLA […]) | IRF reporter ([2]; agonist: 3'3'-cGAMP 10 ug/mL) | IRF reporter ([2]; agonist: LPS 0.1 ug/mL) | IRF reporter ([2]; agonist: MPLA […]) | viability score [3]
NCCCS(=O)(=O)O | 0.883 ± 0.069 | 1 ± 0.072 | 0.98 ± 0.024 | 1.06 ± 0.058 | 0.978 ± 0.039 | 0.891 ± 0.12 | 0.998 (active)
CC(C)C(=O)c1c(C(C)C)nn2ccccc12 | 1.59 ± 0.12 | 1.2 ± 0.086 | 1.21 ± 0.032 | 0.808 ± 0.076 | 0.938 ± 0.031 | 0.926 ± 0.088 | 0.957 (active)
Cc1cc(C)c(S(=O)(=O)N2CCN(C(=O)N(C)C)CC2)c(C)c1 | 1.83 ± 0.4 | 1.21 ± 0.24 | 2.12 ± 0.63 | 0.505 ± 0.32 | 0.802 ± 0.48 | 0.738 ± 0.31 | 0.564 (inactive)
Cc1ccc(N2C(=O)C(Cl)=C(Nc3cccc(C)c3C)C2=O)cc1Cl | 0.739 ± 0.062 | 0.897 ± 0.064 | 1.28 ± 0.053 | 0.549 ± 0.063 | 0.954 ± 0.039 | 1.63 ± 0.21 | 0.995 (active)
COc1ccc(C2N3CC4(C)CN2CC(C)(C3)C4O)cc1 (centres undefined) | 0.816 ± 0.067 | 0.949 ± 0.046 | 0.966 ± 0.1 | 0.995 ± 0.055 | 1.49 ± 0.086 | 1.66 ± 0.15 | 1.01 (active)
Cc1cccc(C(=O)NC2CCC(F)(F)CC2)c1 | 1.07 ± 0.068 | 0.934 ± 0.082 | 1.03 ± 0.058 | 0.823 ± 0.034 | 1.1 ± 0.058 | 0.99 ± 0.2 | 1 (active)
COc1ccc(-c2oc3ccc(OC)cc3c2C(=O)Nc2ccccc2C)cc1 | 0.917 ± 0.047 | 1.17 ± 0.092 | 0.959 ± 0.073 | 1 ± 0.055 | 1.1 ± 0.073 | 1.12 ± 0.11 | 1 (active)
Cl.Cn1c(=N)n(CC(O)c2ccco2)c2ccccc21 (centres undefined) | 1.05 ± 0.061 | 1.09 ± 0.077 | 0.969 ± 0.069 | 1.22 ± 0.04 | 1.46 ± 0.21 | 1.3 ± 0.18 | 0.992 (active)
CCOc1ccc(CC(=O)NC2(c3nc(-c4ccccc4)no3)CCCCC2)cc1OCC | 0.697 ± 0.031 | 1.02 ± 0.095 | 0.93 ± 0.058 | 1.03 ± 0.049 | 1.24 ± 0.32 | 1.3 ± 0.37 | 0.979 (active)
COc1ccc(CN(CCN(C)C)c2ccccn2)cc1 [Prestw-289] | 0.902 ± 0.068 | 1.08 ± 0.11 | 1.01 ± 0.026 | 0.976 ± 0.11 | 0.912 ± 0.1 | 0.848 ± 0.066 | 0.993 (active)
COc1ccc(S(=O)(=O)NNc2ccc([N+](=O)[O-])cc2[N+](=O)[O-])cc1 | 1.21 ± 0.07 | 0.864 ± 0.059 | 0.777 ± 0.05 | 0.342 ± 0.025 | 1.22 ± 0.19 | 1.34 ± 0.14 | 0.962 (active)
CCOc1ccc(S(=O)(=O)NCCn2nc(C3CC3)ccc2=O)cc1C | 1.01 ± 0.063 | 1.07 ± 0.12 | 1.04 ± 0.045 | 1.02 ± 0.051 | 0.993 ± 0.079 | 0.875 ± 0.15 | 0.982 (active)
O=C(O)c1coc(CNC(=O)c2cocc2C(=O)O)c1 | 1.04 ± 0.1 | 1.08 ± 0.08 | 0.902 ± 0.054 | 0.996 ± 0.027 | 1.51 ± 0.21 | 1.14 ± 0.072 | 1.01 (active)
CC1=CC(=O)c2ccccc2C1=O | 2.29 ± 0.12 | 1.31 ± 0.11 | 1.81 ± 0.2 | 0.357 ± 0.023 | 3.57 ± 0.25 | 1.33 ± 0.4 | 0.0798 (inactive)
Cc1ccc(-c2cc(C(F)(F)F)n3nc(C(=O)NCCCN4CCOCC4)cc3n2)cc1 | 0.995 ± 0.083 | 1.06 ± 0.098 | 0.983 ± 0.082 | 0.968 ± 0.024 | 1.31 ± 0.22 | 1.13 ± 0.22 | 1.01 (active)
Cc1ccc(S(=O)(=O)Nc2ccccc2-c2nc3ccccc3o2)cc1 | 2.45 ± 0.19 | 1.24 ± 0.081 | 1.45 ± 0.051 | 0.323 ± 0.033 | 1.09 ± 0.048 | 1.21 ± 0.08 | 0.713 (active)
Cc1ccc(S(=O)(=O)n2cnc3ccccc32)cc1 | 1.11 ± 0.091 | 1.04 ± 0.071 | 1.02 ± 0.041 | 0.861 ± 0.12 | 1.07 ± 0.09 | 0.993 ± 0.14 | 0.998 (active)
O=S1(=O)CCC(NCc2ccccc2C(F)(F)F)C1 (centres undefined) | 0.997 ± 0.095 | 1.13 ± 0.11 | 0.978 ± 0.08 | 1.02 ± 0.071 | 1.03 ± 0.092 | 1.04 ± 0.32 | 1 (active)
O=c1cccnn1CC1CN(c2ncc(Br)cn2)C1 | 1.04 ± 0.32 | 1.08 ± 0.072 | 1.07 ± 0.096 | 0.964 ± 0.044 | 0.966 ± 0.17 | 1.05 ± 0.23 | 1 (active)
CNCCC=C1c2ccccc2CCc2ccccc21.Cl | 0.45 ± 0.07 | 1.14 ± 0.21 | 1.8 ± 0.13 | 0.41 ± 0.014 | 1.11 ± 0.24 | 1.99 ± 0.4 | 0.293 (inactive)
O=c1cc(-c2ccccc2)oc2cc(O)c(O)c(O)c12 | 1.51 ± 0.5 | 1.09 ± 0.075 | 1.2 ± 0.15 | 0.649 ± 0.034 | 1 ± 0.15 | 0.967 ± 0.12 | 0.992 (active)
CC(C)(C)C1=CC2(C=C(C(C)(C)C)C1=O)Nc1cccc3cccc(c13)N2 | 0.874 ± 0.12 | 1.08 ± 0.062 | 0.96 ± 0.075 | 0.754 ± 0.037 | 1.17 ± 0.11 | 0.942 ± 0.078 | 1.01 (active)
COC(=O)CNC(c1ccccc1)c1cc(Br)ccc1NC(=O)c1ccccc1Cl (centres undefined) | 0.675 ± 0.059 | 1.08 ± 0.092 | 0.963 ± 0.091 | 1 ± 0.037 | 1.78 ± 0.17 | 1.59 ± 0.16 | 1.01 (active)
CC(C)(C)CC(=O)Nc1nc2ccc(S(C)(=O)=O)cc2s1 | 0.987 ± 0.12 | 1.19 ± 0.068 | 1.25 ± 0.12 | 0.787 ± 0.033 | 0.831 ± 0.11 | 0.779 ± 0.23 | 0.948 (active)
O=C(O)c1cc(O)c(O)c(O)c1 | 0.306 ± 0.013 | 0.876 ± 0.078 | 0.749 ± 0.062 | 0.594 ± 0.03 | 1.16 ± 0.2 | 0.97 ± 0.27 | 1.02 (active)
COC(=O)C1=CN(CC2CCCO2)C=C(C(=O)OC)C1c1cccc(OC)c1 (centres undefined) | 1.36 ± 0.25 | 0.859 ± 0.065 | 1.29 ± 0.13 | 0.943 ± 0.034 | 0.947 ± 0.045 | 0.879 ± 0.13 | 0.994 (active)
CCN(CC)CCN1C(=O)C(O)=C(C(=O)c2ccc(Br)cc2)C1c1ccccc1F (centres undefined) | 0.741 ± 0.061 | 0.884 ± 0.1 | 0.985 ± 0.1 | 0.94 ± 0.045 | 1.14 ± 0.08 | 1.2 ± 0.15 | 1.01 (active)
